Compound activity as filed in PubChem BioAssay.
TbPYK inhibitor = qHTS of Trypanosoma Brucei Inhibitors; pyruvate kinase (Trypanosoma brucei), Q57TT1; TbPYK enzyme, Kinase-Glo Plus ATP luminescence, 45 min; Potency, µM (highest dose often 76.8 µM), for the others: at the top dose activity, negative = inhibition, hits mostly inhibitors; hit rate 0.12% among 410,000; AID 624173, 2012; further: potency means the concentration at half of the fitted maximal effect; nearly all actives have a fitted effect of over 50% in size
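Quantitative HTS: titrated library compounds versus trypanosomal pyruvate kinase in TEA buffer (pH 7.2) containing KCl, MgCl2, BSA and Tween-20. Reactions were initiated with ADP, 130 uM final. Kinase-Glo Plus luminescence was read after 45 min at RT.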
FMDV antiviral = High Throughput Screening for Foot and Mouth Disease Virus Antivirals; FMDV antiviral cell-based qHTS; Potency, µM (series often up to 57.9 µM), inactives show at the top dose activity change, negative = inhibition, hits mostly inhibitors; hit rate 1.2% among 410,000; calls by dose curve; tested in HEK293T cells; further: read-out not given here; potency means the concentration at half of the fitted maximal effect; nearly all actives have a fitted effect of over 45% in size
HCMV inh = qHTS Assay for inhibitors of the human cytomegalovirus (HCMV); HFF cells, HCMV-luciferase reporter, 72 h; stronger effect = lower value; activity change, negative = inhibition, % at 57.5 µM; hit rate 4.5% among 410,000; AID 1259415, 2018; in the data active means activity change below about -60%; inconclusive means no clear call, values can overlap the other calls; inactive means above about -39%
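Human foreskin fibroblasts infected with luciferase-reporter HCMV at MOI 1 PFU/cell, compounds at two doses. Luciferase measured 72 h post infection; normalized to buffer-only basal and Salinomycin (10uM) controls.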
RE007 growth inh = qHTS Assay for Inhibitors of the HIV-1 protein Vpr; S. pombe RE007 Vpr strain, BacTiter-Glo ATP luminescence, 24 h; Potency, µM (highest dose often 92.2 µM), for inactives: at the highest dose activity change, negative = less growth, hits mostly inhibitors; hit rate 0.21% among 360,000; AID 651644, 2012; active means well fitted falling curve with a large enough effect; inconclusive means small, poorly fitted or top-dose-only effect; inactive means no such curve, though single readings can be large or run the other way; further: potency means the concentration at half of the fitted maximal effect; nearly all actives have a fitted effect of over 50% in size
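Fission yeast RE007 carrying one integrated HIV-1 vpr copy, seeded at OD 0.01 in PMG+AL medium with 23 nL pinned compound. Grown 24 h at 30 degrees; viability read by BacTiter-Glo luminescence after 5 min.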
FBPA Giardia inh = qHTS Assay for Inhibitors of Fructose-1,6-bisphosphate Aldolase from Giardia Lamblia. A8B2U2. AID 2451, 2010. Potency, µM (titrated, usually from 59.6 µM), inactives show at the highest dose activity, negative = inhibition, hits mostly inhibitors. hit rate 0.71% among 290,000. purified Giardia FBPA; further: potency means the concentration at half of the fitted maximal effect; nearly all actives have a fitted effect of over 55% in size
Target sequence (A8B2U2 whole entry, looked up): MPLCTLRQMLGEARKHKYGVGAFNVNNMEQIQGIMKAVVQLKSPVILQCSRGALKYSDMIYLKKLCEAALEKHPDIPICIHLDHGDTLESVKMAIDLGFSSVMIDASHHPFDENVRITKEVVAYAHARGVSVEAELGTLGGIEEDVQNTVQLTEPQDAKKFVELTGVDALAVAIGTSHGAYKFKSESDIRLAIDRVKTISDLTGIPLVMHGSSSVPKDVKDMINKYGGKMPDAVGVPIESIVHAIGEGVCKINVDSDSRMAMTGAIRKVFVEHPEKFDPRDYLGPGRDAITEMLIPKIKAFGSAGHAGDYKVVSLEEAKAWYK
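40 nM FBPA preincubated 10 min at RT with compound (up to 57.5 uM final), then substrate plus GAPDH/TPI/NAD/arsenate coupling and diaphorase/resazurin added. Fluorescence read after 20 min at RT, 525/598 nm.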
Sm TGR inh = qHTS Assay for the Inhibitors of Schistosoma Mansoni Peroxiredoxins | Schistosoma mansoni thioredoxin glutathione reductase (TGR), Q962Y6 | purified TGR, DTNB reduction, TNB absorbance 405 nm | Potency, µM (titrated, usually from 114 µM), for the others: top-dose activity change, negative = inhibition, usual class: inhibitors | hit rate 3% among 360,000; further: potency means the concentration at half of the fitted maximal effect; nearly all actives have a fitted effect of over 60% in size
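TGR 20 nM + NADPH 100 uM (dispensed conc.), cpd preinc 15 min RT; start with NADPH (500 uM addition) then DTNB (15 mM addition). Kinetic TNB absorbance, 405 nm filter. Four-parameter Hill fit across titration.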
* = called active by the depositor; [ ] = dose if it differs, or a comment. Hits are enriched below; roughly 7.7% of the tested compounds scored in any of these assays. Unless noted, the call rests on the fitted dose curve; in most records, active means well fitted curve in the direction sought with a large enough effect; inconclusive means small, poorly fitted or top-dose-only effect, or another doubt; inactive means no such curve, though single readings can be large; an effect the other way counts as inactive or inconclusive. On the % scale 0 is the no-effect control and ±100 the full control effect.

`COc1ccc(Cc2[nH]n3c(=O)cc(C)nc3c2-c2ccccc2)cc1` gave TbPYK inhibitor 3%, FMDV antiviral -12%, HCMV inh -36, RE007 growth inh -9% and FBPA Giardia inh -7%.
Screening Oc1ccc2ccccc2c1CNc1ccc(Br)cn1 returned TbPYK inhibitor 4%, FMDV antiviral 50%, HCMV inh 46, RE007 growth inh 3%, FBPA Giardia inh 2% and Sm TGR inh 0%.
O=C(CN1C(=O)c2cccnc2Oc2ccc(Cl)cc21)NCCCN1CCCCC1 was read as TbPYK inhibitor 3%[15.4 µM], FMDV antiviral 8%, HCMV inh inconclusive and Sm TGR inh 2%.
Cc1ccc2cc(C=C(C#N)C#N)c(N3CCCCC3)nc2c1 was read as TbPYK inhibitor -5%, HCMV inh 52, RE007 growth inh -17%, FBPA Giardia inh -16% and Sm TGR inh 3.2µM*.
For C=CCn1c(Cc2ccccc2)n[nH]c1=S the results were TbPYK inhibitor inconclusive, FMDV antiviral -3%, HCMV inh -15, RE007 growth inh 10%, FBPA Giardia inh inconclusive and Sm TGR inh 10%.
`CN(Cc1ccc(OC(F)F)cc1)C(=O)c1cccc(S(=O)(=O)N2CCN(Cc3ccccc3)CC2)c1` gave TbPYK inhibitor 2%, FMDV antiviral 13µM*, HCMV inh -92* and RE007 growth inh -12%.
Screening COc1cc(OC)cc(C(=O)Nc2ccc3c(c2)CCCN3C(=O)c2cccs2)c1 returned TbPYK inhibitor -4%, FMDV antiviral inconclusive, HCMV inh -77*, RE007 growth inh -3% and Sm TGR inh 0%.
For COC(=O)CCCC1=CC2=C(c3ccccc3)C(=O)C(C)(OC(=O)C3CCCC3)C(=O)C2=CN1Cc1ccc2c(c1)OCO2 (stereo unspecified) the results were TbPYK inhibitor -1%, FMDV antiviral -6%, HCMV inh -70*, RE007 growth inh -7%, FBPA Giardia inh inconclusive and Sm TGR inh 18µM*.
`CSc1cccc(NC(=O)COc2ccccc2)c1` gave TbPYK inhibitor inconclusive, FMDV antiviral 45%, HCMV inh -80*, RE007 growth inh inconclusive, FBPA Giardia inh -3% and Sm TGR inh -1%.
`COC(=O)c1cc(CNC(=O)c2cnsn2)cc(NC(=O)c2ccccc2OC)c1` gave FMDV antiviral -4%.
`COC(=O)C1=C(C)N(Cc2ccc(OC)cc2)C(=O)/C1=C\c1ccco1` gave TbPYK inhibitor -4%, FMDV antiviral -16%, HCMV inh -8, RE007 growth inh -27%, FBPA Giardia inh -6% and Sm TGR inh 13µM*.
Screening C=C(C)CN(CC)C(=O)CC1C(=O)NCCN1CC(C)(C)C (stereo unspecified) returned TbPYK inhibitor 3%, FMDV antiviral -9%, HCMV inh -24, RE007 growth inh 1%, FBPA Giardia inh -29% and Sm TGR inh 40µM*.
For CCCCN(CC)CCCn1cnc2c([nH]c3ccc(Cl)cc32)c1=O the results were TbPYK inhibitor -1%, FMDV antiviral -8%, HCMV inh -4 and Sm TGR inh -1%.
`COc1ccc(Nc2nc(N)nc(CCl)n2)cc1` gave TbPYK inhibitor 0%, FMDV antiviral 45%, HCMV inh -98*, RE007 growth inh 20%, FBPA Giardia inh 0% and Sm TGR inh 35µM*.
